Assay results taken from the supplement of paper PMC12282887.
± gives the standard deviation of the averaged measurements.

Legend:
Test in all cases: promoter activity interaction Z-score (Lux/OD deviation from empty-vector control); higher = stronger promoter induction by the compound
[1] = system: E. coli BW25113 acrABp lux reporter
In short: (§1)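 At 37°C, E. coli BW25113 reporter cultures in 40 µl LB Lennox in 384-well plates were read for OD600 and luminescence every 30 min for 12 h. Windows were 0–8 h for wild type and 1–9 h for deletion strains, and wells under 10% of the median growth value were removed. The score is the Z-transformed residual of growth-normalised luminescence against a control fit.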

[2] = system: E. coli BW25113 marRABp lux reporter
In short: as §1

[3] = system: E. coli BW25113 micFp lux reporter
In short: as §1

[4] = system: E. coli BW25113 ompFp lux reporter
In short: as §1

[5] = system: E. coli BW25113 robp lux reporter
In short: as §1

[6] = system: E. coli BW25113 soxSp lux reporter
In short: as §1

[7] = system: E. coli BW25113 tolCp lux reporter
In short: as §1

[8] = 3.1 µg/ml, genetic background: wild type
[9] = 3.1 µg/ml, genetic background: ΔmarA
[10] = 3.1 µg/ml, genetic background: Δrob
[11] = 3.1 µg/ml, genetic background: ΔsoxS
[12] = 6.1 µg/ml, genetic background: wild type
[13] = 6.1 µg/ml, genetic background: ΔmarA
[14] = 6.1 µg/ml, genetic background: Δrob
[15] = 6.1 µg/ml, genetic background: ΔsoxS
[16] = 12.2 µg/ml, genetic background: wild type
[17] = 12.2 µg/ml, genetic background: ΔmarA
[18] = 12.2 µg/ml, genetic background: Δrob
[19] = 12.2 µg/ml, genetic background: ΔsoxS
[20] = 24.5 µg/ml, genetic background: wild type
[21] = 24.5 µg/ml, genetic background: Δrob
[22] = 24.5 µg/ml, genetic background: ΔsoxS
[23] = 24.5 µg/ml, genetic background: ΔmarA

## COc1ccc(C[C@H](N)C(=O)N[C@H]2[C@@H](O)[C@H](n3cnc4c(N(C)C)ncnc43)O[C@@H]2CO)cc1 [Puromycin]
[1]; [8]
  promoter activity interaction Z-score: -0.169 ± 0.22
[1]; [9]
  promoter activity interaction Z-score: 0.738 ± 0.17
[1]; [10]
  promoter activity interaction Z-score: 0.211 ± 0.055
[1]; [11]
  promoter activity interaction Z-score: 0.2622 ± 0.0026
[1]; [12]
  promoter activity interaction Z-score: -0.104 ± 0.052
[1]; [13]
  promoter activity interaction Z-score: 0.582 ± 0.0062
[1]; [14]
  promoter activity interaction Z-score: 0.153 ± 0.24
[1]; [15]
  promoter activity interaction Z-score: 0.199 ± 0.57
[1]; [16]
  promoter activity interaction Z-score: -0.0259 ± 0.33
[1]; [17]
  promoter activity interaction Z-score: -0.302 ± 0.48
[1]; [18]
  promoter activity interaction Z-score: 0.308 ± 0.44
[1]; [19]
  promoter activity interaction Z-score: 0.649 ± 0.26
[1]; [20]
  promoter activity interaction Z-score: 3.35 ± 1.5
[1]; [21]
  promoter activity interaction Z-score: 3.54
[1]; [22]
  promoter activity interaction Z-score: 0.855
[2]; [8]
  promoter activity interaction Z-score: 0.00293 ± 0.13
[2]; [9]
  promoter activity interaction Z-score: 0.189 ± 0.15
[2]; [10]
  promoter activity interaction Z-score: 0.309 ± 0.18
[2]; [11]
  promoter activity interaction Z-score: 0.0658 ± 0.096
[2]; [12]
  promoter activity interaction Z-score: 0.213 ± 0.31
[2]; [13]
  promoter activity interaction Z-score: 0.623 ± 0.33
[2]; [14]
  promoter activity interaction Z-score: 0.273 ± 0.14
[2]; [15]
  promoter activity interaction Z-score: 0.534 ± 0.15
[2]; [16]
  promoter activity interaction Z-score: 0.362 ± 0.15
[2]; [17]
  promoter activity interaction Z-score: 0.61 ± 0.46
[2]; [18]
  promoter activity interaction Z-score: 0.305 ± 0.046
[2]; [19]
  promoter activity interaction Z-score: 0.522 ± 0.076
[2]; [20]
  promoter activity interaction Z-score: 1.38 ± 0.23
[2]; [21]
  promoter activity interaction Z-score: 2.58
[3]; [8]
  promoter activity interaction Z-score: 0.0526 ± 0.12
[3]; [9]
  promoter activity interaction Z-score: 0.103 ± 0.069
[3]; [10]
  promoter activity interaction Z-score: 0.103 ± 0.15
[3]; [11]
  promoter activity interaction Z-score: 0.0839 ± 0.0077
[3]; [12]
  promoter activity interaction Z-score: 0.357 ± 0.041
[3]; [13]
  promoter activity interaction Z-score: 0.0213 ± 0.081
[3]; [14]
  promoter activity interaction Z-score: 0.102 ± 0.074
[3]; [15]
  promoter activity interaction Z-score: 0.145 ± 0.035
[3]; [16]
  promoter activity interaction Z-score: 0.699 ± 0.21
[3]; [17]
  promoter activity interaction Z-score: -0.00373 ± 0.096
[3]; [18]
  promoter activity interaction Z-score: 0.459 ± 0.3
[3]; [19]
  promoter activity interaction Z-score: 0.738 ± 0.034
[3]; [20]
  promoter activity interaction Z-score: 1.71 ± 0.31
[3]; [23]
  promoter activity interaction Z-score: -0.484
[3]; [21]
  promoter activity interaction Z-score: 0.834 ± 0.41
[3]; [22]
  promoter activity interaction Z-score: 1.39 ± 0.35
[4]; [8]
  promoter activity interaction Z-score: 0.322 ± 0.085
[4]; [9]
  promoter activity interaction Z-score: 1.17 ± 0.67
[4]; [10]
  promoter activity interaction Z-score: 0.656 ± 0.1
[4]; [11]
  promoter activity interaction Z-score: 0.816 ± 0.3
[4]; [12]
  promoter activity interaction Z-score: 0.855 ± 0.35
[4]; [13]
  promoter activity interaction Z-score: 1.33 ± 0.85
[4]; [14]
  promoter activity interaction Z-score: 0.692 ± 0.034
[4]; [15]
  promoter activity interaction Z-score: 0.84 ± 0.13
[4]; [16]
  promoter activity interaction Z-score: 0.351 ± 0.31
[4]; [17]
  promoter activity interaction Z-score: 0.942 ± 0.49
[4]; [18]
  promoter activity interaction Z-score: 0.448 ± 0.37
[4]; [19]
  promoter activity interaction Z-score: 1.03 ± 0.34
[4]; [20]
  promoter activity interaction Z-score: 0.599 ± 1.4
[5]; [8]
  promoter activity interaction Z-score: 0.0602 ± 0.017
[5]; [9]
  promoter activity interaction Z-score: 0.523 ± 0.036
[5]; [10]
  promoter activity interaction Z-score: 0.5595 ± 0.0042
[5]; [11]
  promoter activity interaction Z-score: -0.174 ± 0.69
[5]; [12]
  promoter activity interaction Z-score: 0.596 ± 0.45
[5]; [13]
  promoter activity interaction Z-score: 0.0157 ± 0.15
[5]; [14]
  promoter activity interaction Z-score: 0.269 ± 0.22
[5]; [15]
  promoter activity interaction Z-score: 0.279 ± 0.33
[5]; [16]
  promoter activity interaction Z-score: -0.231 ± 0.16
[5]; [17]
  promoter activity interaction Z-score: 0.0377 ± 0.16
[5]; [18]
  promoter activity interaction Z-score: -0.211 ± 0.45
[5]; [19]
  promoter activity interaction Z-score: 0.0544 ± 0.43
[5]; [20]
  promoter activity interaction Z-score: -0.191
[5]; [23]
  promoter activity interaction Z-score: -0.499
[6]; [8]
  promoter activity interaction Z-score: -0.228 ± 0.044
[6]; [9]
  promoter activity interaction Z-score: -0.0397 ± 0.09
[6]; [10]
  promoter activity interaction Z-score: 0.102 ± 0.24
[6]; [11]
  promoter activity interaction Z-score: 0.373 ± 0.73
[6]; [12]
  promoter activity interaction Z-score: -0.0604 ± 0.21
[6]; [13]
  promoter activity interaction Z-score: 0.0219 ± 0.021
[6]; [14]
  promoter activity interaction Z-score: -0.144 ± 0.099
[6]; [15]
  promoter activity interaction Z-score: 0.298 ± 0.46
[6]; [16]
  promoter activity interaction Z-score: 0.0076 ± 0.14
[6]; [17]
  promoter activity interaction Z-score: 0.0786 ± 0.15
[6]; [18]
  promoter activity interaction Z-score: 0.00948 ± 0.09
[6]; [19]
  promoter activity interaction Z-score: 0.315 ± 0.021
[6]; [20]
  promoter activity interaction Z-score: -0.0601 ± 0.063
[6]; [23]
  promoter activity interaction Z-score: -0.197 ± 0.049
[6]; [21]
  promoter activity interaction Z-score: -0.131 ± 0.33
[6]; [22]
  promoter activity interaction Z-score: 0.525 ± 0.4
[7]; [8]
  promoter activity interaction Z-score: -0.726 ± 1
[7]; [9]
  promoter activity interaction Z-score: -0.59 ± 0.65
[7]; [10]
  promoter activity interaction Z-score: -0.281 ± 0.23
[7]; [11]
  promoter activity interaction Z-score: 0.126 ± 0.63
[7]; [12]
  promoter activity interaction Z-score: -0.252 ± 0.51
[7]; [13]
  promoter activity interaction Z-score: -0.611 ± 0.2
[7]; [14]
  promoter activity interaction Z-score: -0.785 ± 0.27
[7]; [15]
  promoter activity interaction Z-score: -0.165 ± 0.34
[7]; [16]
  promoter activity interaction Z-score: -0.285 ± 0.69
[7]; [17]
  promoter activity interaction Z-score: 0.412 ± 0.11
[7]; [18]
  promoter activity interaction Z-score: -0.374 ± 0.33
[7]; [19]
  promoter activity interaction Z-score: -0.186 ± 0.2
[7]; [20]
  promoter activity interaction Z-score: 1.04 ± 0.64
[7]; [23]
  promoter activity interaction Z-score: 1.74
[7]; [21]
  promoter activity interaction Z-score: -0.0754 ± 0.73
[7]; [22]
  promoter activity interaction Z-score: 0.227 ± 0.79
